# Source: PubChem BioAssay (NCATS)
# Inconclusive results are not listed. Unmarked numbers belong to inactive results. Active and inactive are the calls of the source. Calls follow the shape of the dose curve; as a rule, active = well fitted curve in the direction sought with a large enough effect; inconclusive = small, poorly fitted or top-dose-only effect, or another doubt; inactive = no such curve, though single readings can be large; an effect the other way counts as inactive or inconclusive.
# Assays:
# [1] = BET inhibitor-based combinations targeting novel dependencies in MECOM-rearranged (r) AML: SET-2 cell line (AID 2202231); conditions: SET-2 AML cells viability, CellTiter-Glo luminescence, 48 h; viability: active compounds read low, concentration not given here; also: nearly all actives have a fitted effect of over 35% in size;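 as to viability: plate controls were DMSO treated cells for no effect and wells without cells for full effect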
# Outline: (§1)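 A 48 hr incubation preceded viability reading by CellTiter-Glo, with 15 min room-temperature development. Dose series had 11 points; normalization used DMSO and empty wells; AUC was computed and mean-centered per line as Z-AUC.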
# [2] = BET inhibitor-based combinations targeting novel dependencies in MECOM-rearranged (r) AML: MV-4-11 cell line (AID 2202233); conditions: MV-4-11 AML viability, CellTiter-Glo luminescence, 48 h; series mostly up to 46 µM; also: nearly all actives have a fitted effect of over 45% in size
# Outline: (§2)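 Each compound is tested in an 11-point concentration series against 500 seeded cells/well for 48 hr. The luminescent viability signal is normalized to DMSO and blank wells, then reduced to AUC and a cell-line-centred Z-AUC.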
# [3] = BET inhibitor-based combinations targeting novel dependencies in MECOM-rearranged (r) AML: OCI-AML3 cell line (AID 2202232); conditions: CellTiter-Glo luminescence, 48 h; Potency: OCI-AML3 viability; series mostly up to 46 µM; also: nearly all actives have a fitted effect of over 35% in size
# Outline: as §1
# [4] = BET inhibitor-based combinations targeting novel dependencies in MECOM-rearranged (r) AML: UCSD-AML1 cell line (AID 2202235); conditions: UCSD-AML1 AML cells viability, CellTiter-Glo, 48 h; series mostly up to 46 µM; also: nearly all actives have a fitted effect of over 40% in size
# Outline: as §2
# [5] = BET inhibitor-based combinations targeting novel dependencies in MECOM-rearranged (r) AML: AML-191 cell line (AID 2202236; also: nearly all actives have a fitted effect of over 35% in size); conditions: AML-191 viability, CellTiter-Glo luminescence, 48 h; series mostly up to 46 µM
# Outline: as §1
# [6] = BET inhibitor-based combinations targeting novel dependencies in MECOM-rearranged (r) AML: AML-194 cell line (AID 2202237; also: nearly all actives have a fitted effect of over 40% in size); conditions: AML-194 (MECOM-r AML) viability, CellTiter-Glo, 48 h; series mostly up to 46 µM
# Outline: as §1
# [7] = BET inhibitor-based combinations targeting novel dependencies in MECOM-rearranged (r) AML: HNT-34 cell line (AID 2202234); conditions: HNT-34 AML viability, CellTiter-Glo luminescence, 48 h; series mostly up to 46 µM; also: nearly all actives have a fitted effect of over 35% in size
# Outline: as §2
# Potency is read from the fitted curve at half-maximal effect.
compound,measurement,setting,value
CC(C)NCCCn1c(Sc2cc(Cl)cc(Cl)c2)nc2c(N)ncnc21,viability,[1],98.3%
same,Potency,[2],14.8 µM (active)
O=C(Nc1cccc(C(F)(F)F)c1)c1cccc2cc(Oc3cc(CO)ncn3)ccc12,viability,[1],103%
same,Potency,[3],inactive
same,Potency,[4],inactive
same,Potency,[5],inactive
same,Potency,[6],inactive
Cc1ccc(C2=Nc3ccc(Cl)cc3OC2)cc1,Potency,[1],8.33 µM (active)
same,Potency,[3],10.5 µM (active)
same,Potency,[4],inactive
same,Potency,[5],inactive
same,Potency,[6],inactive
Cc1cc(C)cc(Oc2ccc(CNC(=O)[C@H](C)N)cc2C)c1,viability,[1],109%
same,Potency,[2],18.6 µM (active)
CN1CCN(CCCNc2ncc(Cl)c(-c3cc4c(C(=O)NC5CC5)cccc4s3)n2)CC1,viability,[1],80.2%
same,Potency,[3],inactive
same,Potency,[4],inactive
CNS(=O)(=O)Nc1nccc(Cc2c(C)c3ccc(Oc4ncccn4)cc3oc2=O)c1F,Potency,[1],3.72 µM (active)
same,Potency,[3],0.0332 µM (active)
same,Potency,[4],0.525 µM (active)
CNCCN(C)Cc1cn[nH]c1-c1ccc(OC2CC(OCCC3CCOCC3)C2)cc1 (stereo not drawn),viability,[1],95.3%
same,Potency,[2],20.9 µM (active)
same,Potency,[7],18.6 µM (active)
Cc1cc(/C=c2/sc3nc4ccccc4n3c2=O)c(C)n1-c1ccccc1,viability,[1],105%
same,Potency,[3],14.8 µM (active)
same,Potency,[4],inactive
same,Potency,[5],16.6 µM (active)
O=S(=O)(NCCNC/C=C/c1ccc(Br)cc1)c1cccc2cnccc12,Potency,[1],14.8 µM (active)
same,Potency,[2],14.8 µM (active)
c1ccc2c(-c3cnn4cc(-c5ccc(OCCN6CCOCC6)cc5)cnc34)ccnc2c1,Potency,[1],12.9 µM (active)
same,Potency,[2],4.56 µM (active)
same,Potency,[7],8.11 µM (active)
NS(=O)(=O)Oc1ccc2c3c(c(=O)oc2c1)CCCCC3,viability,[1],105%
same,Potency,[3],inactive
same,Potency,[4],inactive
same,Potency,[5],inactive
same,Potency,[6],inactive
C=C1[C@H](OC(=O)/C=C(\C)CC)C[C@@H](C(C)C)[C@@H]2[C@H]([C@@H](C)OC(C)=O)C(=O)C[C@@H]12,Potency,[1],16.6 µM (active)
same,Potency,[2],18.6 µM (active)
COc1ccc(C(=O)N2CCN(c3ccc4c(c3)CCC(=O)N4)CC2)cc1OC,viability,[1],105%
same,Potency,[3],inactive
same,Potency,[4],inactive
same,Potency,[5],inactive
same,Potency,[6],inactive
c1ccc(-c2nn3c(c2-c2ccnc4cc(OCCN5CCOCC5)ccc24)CCC3)nc1,viability,[1],81.4%
same,Potency,[3],inactive
same,Potency,[4],20.9 µM (active)
same,Potency,[5],18.6 µM (active)
OCCn1cc(-c2ccc3c(c2)CC/C3=N\O)c(-c2ccncc2)n1,viability,[1],102%
same,Potency,[3],2.35 µM (active)
same,Potency,[4],inactive
Nc1ncnc2nc(-c3ccc(N4CCOCC4)nc3)cc(-c3cccc(Br)c3)c12,viability,[1],91.6%
same,Potency,[2],8.33 µM (active)
O=C(/C=C\n1cnc(-c2cc(C(F)(F)F)cc(C(F)(F)F)c2)n1)NNc1ccccn1,Potency,[1],0.934 µM (active)
same,Potency,[3],0.833 µM (active)
same,Potency,[4],0.468 µM (active)
same,Potency,[5],0.525 µM (active)
same,Potency,[6],0.417 µM (active)
